# Experimental data from the supplement of paper PMC8728848.
# This excerpt belongs to a sample that is enriched for the strongest signals.
# B1: AT1G15820(2) (Arabidopsis thaliana), Q9LMQ2 (protein)
# chain: MAMAVSGAVLSGLGSSFLTGGKRGATALASGVGTGAQRVGRKTLIVAAAAAQPKKSWIPAVKGGGNFLDPEWLDGSLPGDFGFDPLGLGKDPAFLKWYREAELIHGRWAMAAVLGIFVGQAWSGVAWFEAGAQPDAIAPFSFGSLLGTQLLLMGWVESKRWVDFFNPDSQSVEWATPWSKTAENFANYTGDQGYPGGRFFDPLGLAGKNRDGVYEPDFEKLERLKLAEIKHSRLAMVAMLIFYFEAGQGKTPLGALGL
# Legend:
# Experiment in all cases: glycan array binding signal (z-score within array); higher = stronger binding
# Details in all cases: glycan notation: IUPAC condensed, linker removed
# [1] = molecular target: Fuc(a1-2)Gal(b1-4)GlcNAc(b1-2)Man(a1-3)[Fuc(a1-2)Gal(b1-4)GlcNAc(b1-2)Man(a1-6)]Man(b1-4)GlcNAc(b1-4)[Fuc(a1-6)]GlcNAc
# Summary of the method: (§1)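 Glycan array data came from 3228 arrays in the Consortium for Functional Glycomics database, and only arrays with an available protein sequence were kept. Glycan names were put into IUPAC-condensed notation, and columns mapping to the same glycan were averaged. The binding signal is a within-array Z-score, averaged across arrays of one protein sequence run at different concentrations or buffers and across linkers. A negative Z-score can be read as non-binding.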
# [2] = molecular target: Fuc(a1-2)[Gal(a1-3)]Gal(b1-3)GalNAc
# Summary of the method: as §1
# [3] = molecular target: Fuc(a1-2)[Gal(a1-4)]Gal(b1-4)GlcNAc
# Summary of the method: as §1
# [4] = molecular target: Fuc(a1-2)[GalNAc(a1-3)]Gal(b1-4)Glc
# Summary of the method: as §1
# [5] = molecular target: Fuc(a1-2)[GalNAc(a1-3)]Gal(b1-4)[Fuc(a1-3)]GlcNAc(b1-3)GalNAc
# Summary of the method: as §1
# [6] = molecular target: Fuc(a1-3)[GalNAc(b1-4)]GlcNAc
# Summary of the method: as §1
# Gal(a1-3)GalNAc = molecular target: Gal(a1-3)GalNAc
# Summary of the method: as §1
# [7] = molecular target: Gal(a1-3)[Gal(a1-4)]Gal(b1-4)GlcNAc
# Summary of the method: as §1
# Gal(a1-4)Gal(b1-4)Glc = molecular target: Gal(a1-4)Gal(b1-4)Glc
# Summary of the method: as §1
# Gal(b1-2)Gal = molecular target: Gal(b1-2)Gal
# Summary of the method: as §1
# [8] = molecular target: Gal(b1-3)GalNAc(b1-4)Gal(b1-4)Glc
# Summary of the method: as §1
# Gal(b1-3)GlcNAc = molecular target: Gal(b1-3)GlcNAc
# Summary of the method: as §1
# [9] = molecular target: Gal(b1-3)GlcNAc(b1-2)Man(a1-3)[Gal(b1-3)GlcNAc(b1-2)Man(a1-6)]Man(b1-4)GlcNAc(b1-4)GlcNAc
# Summary of the method: as §1
# [10] = molecular target: Gal(b1-3)GlcNAc(b1-3)Gal(b1-4)Glc
# Summary of the method: as §1
# [11] = molecular target: Gal(b1-3)GlcNAc(b1-3)Gal(b1-4)GlcNAc(b1-3)Gal(b1-4)GlcNAc(b1-2)[Gal(b1-3)GlcNAc(b1-3)Gal(b1-4)GlcNAc(b1-3)Gal(b1-4)GlcNAc(b1-6)]Man(a1-6)[Gal(b1-3)GlcNAc(b1-3)Gal(b1-4)GlcNAc(b1-3)Gal(b1-4)GlcNAc(b1-2)Man(a1-3)]Man(b1-4)GlcNAc(b1-4)[Fuc(a1-6)]GlcNAc
# Summary of the method: as §1
# [12] = molecular target: Gal(b1-3)GlcNAc(b1-6)[Gal(b1-3)]GalNAc
# Summary of the method: as §1
# [13] = molecular target: Gal(b1-3)[Fuc(a1-4)]GlcNAc(b1-2)Man(a1-3)[Gal(b1-3)[Fuc(a1-4)]GlcNAc(b1-2)Man(a1-6)]Man(b1-4)GlcNAc(b1-4)[Fuc(a1-6)]GlcNAc
# Summary of the method: as §1
# [14] = molecular target: Gal(b1-3)[Fuc(a1-4)]GlcNAc(b1-6)GalNAc
# Summary of the method: as §1
# [15] = molecular target: Gal(b1-4)GlcNAc(b1-2)Man(a1-6)[GlcNAc(b1-2)Man(a1-3)]Man(b1-4)GlcNAc(b1-4)GlcNAc
# Summary of the method: as §1
# [16] = molecular target: Gal(b1-4)GlcNAc(b1-3)Gal(b1-4)Glc
# Summary of the method: as §1
# [17] = molecular target: Gal(b1-4)GlcNAc(b1-3)Gal(b1-4)GlcNAc(b1-2)Man(a1-3)[Gal(b1-4)GlcNAc(b1-3)Gal(b1-4)GlcNAc(b1-2)Man(a1-6)]Man(b1-4)GlcNAc(b1-4)GlcNAc
# Summary of the method: as §1
# [18] = molecular target: Gal(b1-4)GlcNAc(b1-3)Gal(b1-4)GlcNAc(b1-3)Gal(b1-4)GlcNAc(b1-3)Gal(b1-4)GlcNAc(b1-2)Man(a1-3)[Gal(b1-4)GlcNAc(b1-3)Gal(b1-4)GlcNAc(b1-3)Gal(b1-4)GlcNAc(b1-3)Gal(b1-4)GlcNAc(b1-2)Man(a1-6)]Man(b1-4)GlcNAc(b1-4)[Fuc(a1-6)]GlcNAc
# Summary of the method: as §1
# [19] = molecular target: Gal(b1-4)GlcNAc(b1-3)GalNAc
# Summary of the method: as §1
# Gal3S(b1-4)Glc6S = molecular target: Gal3S(b1-4)Glc6S
# Summary of the method: as §1
# [20] = molecular target: Gal3S(b1-4)[Fuc(a1-3)]Glc6S
# Summary of the method: as §1
# [21] = molecular target: GalNAc(b1-3)Gal(a1-4)Gal(b1-4)GlcNAc
# Summary of the method: as §1
# GalNAc(b1-4)GlcNAc = molecular target: GalNAc(b1-4)GlcNAc
# Summary of the method: as §1
# GalNAc4S6S(b1-4)GlcNAc = molecular target: GalNAc4S6S(b1-4)GlcNAc
# Summary of the method: as §1
# [22] = molecular target: GlcNAc(a1-3)Gal(b1-4)GlcNAc
# Summary of the method: as §1
# [23] = molecular target: GlcNAc(a1-4)Gal(b1-4)GalNAc
# Summary of the method: as §1
# [24] = molecular target: GlcNAc(b1-3)Gal(b1-4)GlcNAc(b1-6)[Gal(b1-3)]GalNAc
# Summary of the method: as §1
# [25] = molecular target: GlcNAc(b1-4)GlcNAc(b1-4)GlcNAc
# Summary of the method: as §1
# Kdn(a2-6)Gal(b1-4)GlcNAc = molecular target: Kdn(a2-6)Gal(b1-4)GlcNAc
# Summary of the method: as §1
# [26] = molecular target: Man(a1-2)Man(a1-6)[Man(a1-3)]Man(a1-6)[Man(a1-2)Man(a1-2)Man(a1-3)]Man(b1-4)GlcNAc(b1-4)GlcNAc
# Summary of the method: as §1
# [27] = molecular target: Neu5Ac(a2-3)Gal(b1-4)GlcNAc(b1-2)Man(a1-3)[Neu5Ac(a2-3)Gal(b1-4)GlcNAc(b1-2)Man(a1-6)]Man(b1-4)GlcNAc(b1-4)GlcNAc
# Summary of the method: as §1
# [28] = molecular target: Neu5Ac(a2-3)Gal(b1-4)GlcNAc(b1-3)[Neu5Ac(a2-3)Gal(b1-4)GlcNAc(b1-6)]GalNAc
# Summary of the method: as §1
# [29] = molecular target: Neu5Ac(a2-3)Gal(b1-4)GlcNAc(b1-6)GalNAc
# Summary of the method: as §1
# [30] = molecular target: Neu5Ac(a2-3)Gal(b1-4)GlcNAc6S
# Summary of the method: as §1
# [31] = molecular target: Neu5Ac(a2-3)[GalNAc(b1-4)]Gal(b1-4)GlcNAc
# Summary of the method: as §1
# [32] = molecular target: Neu5Ac(a2-8)Neu5Ac(a2-3)Gal(b1-4)Glc
# Summary of the method: as §1
# [33] = molecular target: Neu5Ac(b2-6)Gal(b1-4)GlcNAc
# Summary of the method: as §1
# [34] = molecular target: Neu5Gc(b2-6)Gal(b1-4)GlcNAc
# Summary of the method: as §1
binder,measurement,setting,value
B1,glycan array binding signal (z-score),[1],-0.613
same,glycan array binding signal (z-score),[2],-0.022
same,glycan array binding signal (z-score),[3],1.93
same,glycan array binding signal (z-score),[4],-0.507
same,glycan array binding signal (z-score),[5],6.82
same,glycan array binding signal (z-score),[6],1.79
same,glycan array binding signal (z-score),Gal(a1-3)GalNAc,3.12
same,glycan array binding signal (z-score),[7],9.8
same,glycan array binding signal (z-score),Gal(a1-4)Gal(b1-4)Glc,2.16
same,glycan array binding signal (z-score),Gal(b1-2)Gal,0.453
same,glycan array binding signal (z-score),[8],2.89
same,glycan array binding signal (z-score),Gal(b1-3)GlcNAc,0.12
same,glycan array binding signal (z-score),[9],0.477
same,glycan array binding signal (z-score),[10],-0.032
same,glycan array binding signal (z-score),[11],1.41
same,glycan array binding signal (z-score),[12],0.112
same,glycan array binding signal (z-score),[13],-0.308
same,glycan array binding signal (z-score),[14],-0.229
same,glycan array binding signal (z-score),[15],0.324
same,glycan array binding signal (z-score),[16],-0.362
same,glycan array binding signal (z-score),[17],0.779
same,glycan array binding signal (z-score),[18],0.197
same,glycan array binding signal (z-score),[19],-0.445
same,glycan array binding signal (z-score),Gal3S(b1-4)Glc6S,0.421
same,glycan array binding signal (z-score),[20],1.96
same,glycan array binding signal (z-score),[21],3.99
same,glycan array binding signal (z-score),GalNAc(b1-4)GlcNAc,8.56
same,glycan array binding signal (z-score),GalNAc4S6S(b1-4)GlcNAc,-0.032
same,glycan array binding signal (z-score),[22],-0.384
same,glycan array binding signal (z-score),[23],0.069
same,glycan array binding signal (z-score),[24],-0.16
same,glycan array binding signal (z-score),[25],-0.425
same,glycan array binding signal (z-score),Kdn(a2-6)Gal(b1-4)GlcNAc,-0.581
same,glycan array binding signal (z-score),[26],-0.821
same,glycan array binding signal (z-score),[27],-0.363
same,glycan array binding signal (z-score),[28],0.172
same,glycan array binding signal (z-score),[29],-0.315
same,glycan array binding signal (z-score),[30],-0.028
same,glycan array binding signal (z-score),[31],-0.469
same,glycan array binding signal (z-score),[32],-0.326
same,glycan array binding signal (z-score),[33],-0.408
same,glycan array binding signal (z-score),[34],-0.566
